# From the supplement of paper PMC4466140
# Columns and labels:
# Assay in all cases: SPOT peptide array binding signal intensity (averaged, normalized) (arbitrary units (background-subtracted, floor 0; scale differs between SH3 domains)); higher = stronger binding of the SH3 domain to the peptide
# AgAbp1 = biological target: AgAbp1
# Outline: (§1)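 GST-fused SH3 domains from four yeast species were expressed in E. coli BL21(DE3), purified on glutathione Sepharose and incubated at 10 μg/ml overnight at 4°C in TBS-based blocking buffer on cellulose membranes carrying synthetic 15-mer peptides, with cysteines replaced by serines. Bound protein was detected with anti-GST antibody, an HRP anti-mouse secondary and luminol, then imaged and quantified with Genespotter. Binding signal is the normalized, background-subtracted spot intensity averaged over replicates, in arbitrary units that differ between domains.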
# AgBbc1 = biological target: AgBbc1
# Outline: as §1
# AgBem1-D1 = biological target: AgBem1-D1
# Outline: as §1
# AgBzz1-D1 = biological target: AgBzz1-D1
# Outline: as §1
# AgBzz1-D2 = biological target: AgBzz1-D2
# Outline: as §1
# AgCyk3 = biological target: AgCyk3
# Outline: as §1
# AgFus1 = biological target: AgFus1
# Outline: as §1
# AgHof1 = biological target: AgHof1
# Outline: as §1
# AgHse1 = biological target: AgHse1
# Outline: as §1
# AgLsb1 = biological target: AgLsb1
# Outline: as §1
# AgLsb4 = biological target: AgLsb4
# Outline: as §1
# AgMyo5 = biological target: AgMyo5
# Outline: as §1
# AgNbp2 = biological target: AgNbp2
# Outline: as §1
# AgRvs167 = biological target: AgRvs167
# Outline: as §1
# AgSho1 = biological target: AgSho1
# Outline: as §1
# AgSla1-D1-D2 = biological target: AgSla1-D1-D2
# Outline: as §1
# AgSla1-D3 = biological target: AgSla1-D3
# Outline: as §1
# CaAbp1-D1 = biological target: CaAbp1-D1
# Outline: as §1
# CaAbp1-D2 = biological target: CaAbp1-D2
# Outline: as §1
# CaBbc1 = biological target: CaBbc1
# Outline: as §1
# CaBem1-D1 = biological target: CaBem1-D1
# Outline: as §1
# CaBzz1-D1 = biological target: CaBzz1-D1
# Outline: as §1
# CaBzz1-D2 = biological target: CaBzz1-D2
# Outline: as §1
# CaCyk3 = biological target: CaCyk3
# Outline: as §1
# CaFus1 = biological target: CaFus1
# Outline: as §1
# CaHof1 = biological target: CaHof1
# Outline: as §1
# CaHse1 = biological target: CaHse1
# Outline: as §1
# CaLsb1 = biological target: CaLsb1
# Outline: as §1
# CaLsb4 = biological target: CaLsb4
# Outline: as §1
# CaMyo5 = biological target: CaMyo5
# Outline: as §1
# CaNbp2 = biological target: CaNbp2
# Outline: as §1
# CaRvs167 = biological target: CaRvs167
# Outline: as §1
# CaRvs167-3 = biological target: CaRvs167-3
# Outline: as §1
# CaSho1 = biological target: CaSho1
# Outline: as §1
# CaSla1-D1-D2 = biological target: CaSla1-D1-D2
# Outline: as §1
# CaSla1-D3 = biological target: CaSla1-D3
# Outline: as §1
# ScAbp1 = biological target: ScAbp1
# Outline: as §1
# ScBbc1 = biological target: ScBbc1
# Outline: as §1
# ScBem1-D1 = biological target: ScBem1-D1
# Outline: as §1
# ScBzz1-D1 = biological target: ScBzz1-D1
# Outline: as §1
# ScBzz1-D2 = biological target: ScBzz1-D2
# Outline: as §1
# ScCyk3 = biological target: ScCyk3
# Outline: as §1
# ScFus1 = biological target: ScFus1
# Outline: as §1
# ScHof1 = biological target: ScHof1
# Outline: as §1
# ScHse1 = biological target: ScHse1
# Outline: as §1
# ScLsb1 = biological target: ScLsb1
# Outline: as §1
# ScLsb2 = biological target: ScLsb2
# Outline: as §1
# ScLsb3 = biological target: ScLsb3
# Outline: as §1
# ScLsb4 = biological target: ScLsb4
# Outline: as §1
# ScMyo3 = biological target: ScMyo3
# Outline: as §1
# ScMyo5 = biological target: ScMyo5
# Outline: as §1
# ScNbp2 = biological target: ScNbp2
# Outline: as §1
# ScPex13 = biological target: ScPex13
# Outline: as §1
# ScRvs167 = biological target: ScRvs167
# Outline: as §1
# ScSho1 = biological target: ScSho1
# Outline: as §1
# ScSla1-D1-D2 = biological target: ScSla1-D1-D2
# Outline: as §1
# ScSla1-D3 = biological target: ScSla1-D3
# Outline: as §1
# SpAbp1-D1 = biological target: SpAbp1-D1
# Outline: as §1
# SpBbc1 = biological target: SpBbc1
# Outline: as §1
# SpBzz1-D1 = biological target: SpBzz1-D1
# Outline: as §1
# SpBzz1-D2 = biological target: SpBzz1-D2
# Outline: as §1
# SpCyk3 = biological target: SpCyk3
# Outline: as §1
# SpHof1 = biological target: SpHof1
# Outline: as §1
# SpHof1-2 = biological target: SpHof1-2
# Outline: as §1
# SpHof1-3 = biological target: SpHof1-3
# Outline: as §1
# SpHse1 = biological target: SpHse1
# Outline: as §1
# SpLsb1 = biological target: SpLsb1
# Outline: as §1
# SpLsb4 = biological target: SpLsb4
# Outline: as §1
# SpMyo1 = biological target: SpMyo1
# Outline: as §1
# SpNbp2 = biological target: SpNbp2
# Outline: as §1
# SpPex13 = biological target: SpPex13
# Outline: as §1
# SpRvs167 = biological target: SpRvs167
# Outline: as §1
# SpSla1-D1-D2 = biological target: SpSla1-D1-D2
# Outline: as §1
# SpSla1-D3 = biological target: SpSla1-D3
# Outline: as §1
binder,measurement,setting,value
FVLRYYILIPHEQWD,SPOT peptide array binding signal intensity,AgAbp1,6
same,SPOT peptide array binding signal intensity,AgBbc1,≤ 0
same,SPOT peptide array binding signal intensity,AgBem1-D1,190
same,SPOT peptide array binding signal intensity,AgBzz1-D1,≤ 0
same,SPOT peptide array binding signal intensity,AgBzz1-D2,5.5
same,SPOT peptide array binding signal intensity,AgCyk3,13.5
same,SPOT peptide array binding signal intensity,AgFus1,1800
same,SPOT peptide array binding signal intensity,AgHof1,5
same,SPOT peptide array binding signal intensity,AgHse1,1200
same,SPOT peptide array binding signal intensity,AgLsb1,3
same,SPOT peptide array binding signal intensity,AgLsb4,334
same,SPOT peptide array binding signal intensity,AgMyo5,1
same,SPOT peptide array binding signal intensity,AgNbp2,82.5
same,SPOT peptide array binding signal intensity,AgRvs167,2.5
same,SPOT peptide array binding signal intensity,AgSho1,218
same,SPOT peptide array binding signal intensity,AgSla1-D1-D2,14.5
same,SPOT peptide array binding signal intensity,AgSla1-D3,2.75
same,SPOT peptide array binding signal intensity,CaAbp1-D1,30.5
same,SPOT peptide array binding signal intensity,CaAbp1-D2,78.5
same,SPOT peptide array binding signal intensity,CaBbc1,0.25
same,SPOT peptide array binding signal intensity,CaBem1-D1,≤ 0
same,SPOT peptide array binding signal intensity,CaBzz1-D1,63
same,SPOT peptide array binding signal intensity,CaBzz1-D2,36.8
same,SPOT peptide array binding signal intensity,CaCyk3,5
same,SPOT peptide array binding signal intensity,CaFus1,3930
same,SPOT peptide array binding signal intensity,CaHof1,0.75
same,SPOT peptide array binding signal intensity,CaHse1,174
same,SPOT peptide array binding signal intensity,CaLsb1,6.5
same,SPOT peptide array binding signal intensity,CaLsb4,31.5
same,SPOT peptide array binding signal intensity,CaMyo5,31.5
same,SPOT peptide array binding signal intensity,CaNbp2,595
same,SPOT peptide array binding signal intensity,CaRvs167,216
same,SPOT peptide array binding signal intensity,CaRvs167-3,119
same,SPOT peptide array binding signal intensity,CaSho1,666
same,SPOT peptide array binding signal intensity,CaSla1-D1-D2,≤ 0
same,SPOT peptide array binding signal intensity,CaSla1-D3,163
same,SPOT peptide array binding signal intensity,ScAbp1,≤ 0
same,SPOT peptide array binding signal intensity,ScBbc1,≤ 0
same,SPOT peptide array binding signal intensity,ScBem1-D1,14.5
same,SPOT peptide array binding signal intensity,ScBzz1-D1,14
same,SPOT peptide array binding signal intensity,ScBzz1-D2,28
same,SPOT peptide array binding signal intensity,ScCyk3,35
same,SPOT peptide array binding signal intensity,ScFus1,1310
same,SPOT peptide array binding signal intensity,ScHof1,≤ 0
same,SPOT peptide array binding signal intensity,ScHse1,1060
same,SPOT peptide array binding signal intensity,ScLsb1,≤ 0
same,SPOT peptide array binding signal intensity,ScLsb2,1.5
same,SPOT peptide array binding signal intensity,ScLsb3,67
same,SPOT peptide array binding signal intensity,ScLsb4,5
same,SPOT peptide array binding signal intensity,ScMyo3,1.5
same,SPOT peptide array binding signal intensity,ScMyo5,3
same,SPOT peptide array binding signal intensity,ScNbp2,187
same,SPOT peptide array binding signal intensity,ScPex13,7.5
same,SPOT peptide array binding signal intensity,ScRvs167,9.83
same,SPOT peptide array binding signal intensity,ScSho1,1100
same,SPOT peptide array binding signal intensity,ScSla1-D1-D2,7.5
same,SPOT peptide array binding signal intensity,ScSla1-D3,51
same,SPOT peptide array binding signal intensity,SpAbp1-D1,59.5
same,SPOT peptide array binding signal intensity,SpBbc1,2
same,SPOT peptide array binding signal intensity,SpBzz1-D1,20.5
same,SPOT peptide array binding signal intensity,SpBzz1-D2,3.25
same,SPOT peptide array binding signal intensity,SpCyk3,27.5
same,SPOT peptide array binding signal intensity,SpHof1,79.5
same,SPOT peptide array binding signal intensity,SpHof1-2,32.5
same,SPOT peptide array binding signal intensity,SpHof1-3,554
same,SPOT peptide array binding signal intensity,SpHse1,954
same,SPOT peptide array binding signal intensity,SpLsb1,2.5
same,SPOT peptide array binding signal intensity,SpLsb4,11.5
same,SPOT peptide array binding signal intensity,SpMyo1,13.2
same,SPOT peptide array binding signal intensity,SpNbp2,574
same,SPOT peptide array binding signal intensity,SpPex13,47.5
same,SPOT peptide array binding signal intensity,SpRvs167,10.7
same,SPOT peptide array binding signal intensity,SpSla1-D1-D2,1
same,SPOT peptide array binding signal intensity,SpSla1-D3,9.5
